The panel holds about 83,000 compounds, 20% with a hit somewhere; the sample as a whole holds those more often.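 For each line, cells grew in 96-well plates with the test compound present at a single concentration for 48 hours.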 A number with no mark means an inactive call. Activity calls are given as the source filed them. The calls were made as follows: active = growth percent below 10; inactive = the rest.
Tests used:
Assay in all cases: NCI-60 one-dose screen, 48 h (100 = growth as untreated, 0 = no growth, -100 = all killed)
Details in all cases: 10 µM unless noted
[1] = tested on: HCT-15 colon
[2] = tested on: HT29 colon
[3] = tested on: SNB-75 CNS
[4] = tested on: SNB-19 CNS
[5] = tested on: U251 CNS
[6] = tested on: PC-3 prostate
[7] = tested on: SK-MEL-5 melanoma
[8] = tested on: UACC-62 melanoma
[9] = tested on: LOX IMVI melanoma
[10] = tested on: SK-MEL-28 melanoma
[11] = tested on: SK-MEL-2 melanoma
[12] = tested on: SN12C renal
[13] = tested on: UO-31 renal
[14] = tested on: TK-10 renal
[15] = tested on: CAKI-1 renal
[16] = tested on: A498 renal
[17] = tested on: CCRF-CEM leukemia
[18] = tested on: MOLT-4 leukemia
[19] = tested on: ACHN renal

SMILES	growth [1]	growth [2]	growth [3]	growth [4]	growth [5]	growth [6]	growth [7]	growth [8]	growth [9]	growth [10]	growth [11]	growth [12]	growth [13]	growth [14]	growth [15]	growth [16]	growth [17]	growth [18]	growth [19]
COc1cc(CNC(=O)CCSc2nc3ccccc3c(=O)n2Cc2cc(OC)c(OC)c(OC)c2)cc(OC)c1OC	17.7%	12.9%	17.9%	56%	38.3%	49.5%	12.6%	36.3%	44.6%	55.8%	-9.25% (active)	50.7%	47.2%	62%	34.3%	21.7%	35.5%	18.8%	
Nc1c(C(=O)c2ccc(F)cc2)sc2nc3c(cc12)CCCC3	58.4%	66%	85.8%	95.4%	79.4%	80.7%	89.2%	75%	75.8%	76.8%	67.7%	82.5%	75.3%		84.6%	56.2%	77.9%	66.6%	96.6%
COC(=O)c1cc(-c2cccs2)c(C#N)c(N)c1C#N	101%	106%	83.4%	97.1%	95.5%	95.5%	102%	99.3%	99%	114%	112%	102%	92.7%	116%		104%	92.5%	98.1%	107%
CCN(CC)P(=O)(N(CC)CC)N(CCCSC/C=C(\C)CC/C=C(\C)CCC=C(C)C)CCCN1CCN(C)CC1	93.2%	98.9%	93%	92.8%	101%	95.5%	100%	94.2%	81.3%	107%	118%	92.9%	92.8%		89.9%	77.2%	87.2%	93.1%	119%
CCC(=O)Oc1cc(/C=C/C(=O)O[C@H]2C[C@H]3CN4CCc5c([nH]c6cc(OC)ccc56)[C@@H]4C[C@@H]3[C@@H](C(=O)OC)[C@@H]2OC)ccc1OC	59.8%	-1.66% (active)	36.7%	87.2%	61.1%	65.1%	82.9%	82.9%	79.5%	88.8%	101%	55.9%	40.9%	75.2%	45.6%	5.24% (active)	38.1%	50.8%	
O=C1N=C(c2c(-c3[nH]c(=O)c4ccc(Br)cc4c3O)c(O)c3ccccc3c2O)C(=O)c2cc(Br)ccc21	-36.3% (active)	25.7%	-35.8% (active)	4.13% (active)	-57.9% (active)	-60.5% (active)	-9.06% (active)	-48.9% (active)	-67.5% (active)	-47.8% (active)	-14.7% (active)	-75.4% (active)	-65% (active)	-39% (active)	-72% (active)		25.3%	31%	
COc1ccc(-n2cnc3c(sc4ncc(Cl)cc43)c2=O)cc1	101%	79.3%	90.3%	108%	74.7%	83.1%	99.1%	109%	58%	102%	120%	101%	5.62% (active)	89.9%		76.8%		96.6%	82.1%
COc1ccc(/C=C/C(=O)c2cccc(B(O)O)c2)cc1O	12%	69.5%	9.35% (active)	59.5%	44.2%	59.9%	81.7%	33.7%	13.8%	79.2%	107%	28.7%	19.9%	99.3%		52.1%	37.3%	46.6%	60.6%
Nc1c(C(=O)Nc2ccccc2)sc2nc3c(cc12)CCCCC3	20.1%	-15.5% (active)	-6.57% (active)	22.1%	13.8%	9.02% (active)	11.3%	5.45% (active)	22.1%	36.6%	12.6%	45.3%	21.5%	21.6%		-5.02% (active)	2.92% (active)	29.2%	30.3%
COc1c(NC[C@H]2OC(O)[C@H](O)[C@@H](O)[C@@H]2O)c(=O)c1=O (stereo partly drawn)	107%	118%	70.9%	109%	95.4%	92.7%	100%	96.6%	95.5%	107%	121%	101%	86.7%	97%		73%	81.2%	102%	
COc1cc(Cn2c(SCC(=O)Nc3cc(OC)c(OC)c(OC)c3)nc3ccccc3c2=O)cc(OC)c1OC	89.9%	99.5%	-13.7% (active)	74.8%	52.6%	87.7%	90.4%	84.4%	92.1%	100%	75.1%	82%	80.4%	67.9%	95.5%	62.4%	101%	89.4%	
O=C(O)c1cccc([N+](=O)[O-])c1/C=C/c1ccccc1	102%	100%	86.9%	101%	97.4%	124%	103%	107%	96%	105%	106%	98.7%	92.9%		93.4%	89.1%	103%	97.7%	110%
Cc1ccc(C(=O)c2sc3nc4c(cc3c2N)CCCC4)c(C)c1	29.8%	9.13% (active)	-14.3% (active)	51.5%	21.2%	5.81% (active)	24.6%	24.3%	30.6%	55%	-13.7% (active)	44.1%	30.8%		7.6% (active)	-10.8% (active)	6.69% (active)	21.8%	46.4%
COc1ccc2c(c1)C(=O)/C(=C/c1ccc(O)cc1)O2	52.1%	90.1%	67.5%	89.3%	92.9%	39.6%	87.8%	77.1%	45.5%	92.6%	81.2%	76.8%	-97.4% (active)	75.1%	71.8%	94.8%	104%	62.8%	
Cn1cc(C=O)c2ccccc21	103%	100%	80%	100%	98.5%	83.4%	99.4%	106%	88.4%	109%	109%	91.7%	60.6%	102%	94.6%	95.4%	90.6%	92%	
Cn1c(-c2nonc2NC(=O)c2ccc(F)cc2)nc2ccccc21	103%	101%	100%	110%	108%	101%	97.2%	108%	97.8%	110%	112%	102%		124%	105%	85.6%	105%	-1.74% (active)	112%
COc1ccc(C(=O)/C=C/c2ccc(/C=C/c3cc(OC)c(OC)c(OC)c3)cc2)cc1	33.6%	36.2%	59.8%	74.4%	36.3%	52.2%	62%	53.7%	24.7%	84.7%	65.1%	56.7%	40.6%		74.4%	80%	19.6%	9.62% (active)	68.1%
